The sample as a whole holds a higher share of the strongest signals than the screen did.
Experiments:
Test in all cases: glycan array binding signal (z-score within array); higher = stronger binding
Conditions in all cases: glycan notation: IUPAC condensed, linker removed
[1] = target: Fuc(a1-2)Gal(b1-3)GlcNAc(b1-2)Man(a1-3)[Fuc(a1-2)Gal(b1-3)GlcNAc(b1-2)Man(a1-6)]Man(b1-4)GlcNAc(b1-4)GlcNAc
Outline: (§1)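 Negative Z-scores can be read as non-binding. The Z-score is calculated within each array and then averaged across arrays of one protein sequence at different concentrations or buffers and across linkers. Arrays, 3228 in all, were curated from the Consortium for Functional Glycomics database and kept only where the protein sequence was available.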

[2] = target: Fuc(a1-2)Gal(b1-4)GlcNAc6S
Outline: as §1

[3] = target: Fuc(a1-2)Gal(b1-4)[Fuc(a1-3)]GlcNAc(b1-2)[Fuc(a1-2)Gal(b1-4)[Fuc(a1-3)]GlcNAc(b1-4)]Man(a1-3)[Fuc(a1-2)Gal(b1-4)[Fuc(a1-3)]GlcNAc(b1-2)Man(a1-6)]Man(b1-4)GlcNAc(b1-4)GlcNAc
Outline: as §1

[4] = target: Fuc(a1-2)Gal(b1-4)[Fuc(a1-3)]GlcNAc(b1-3)Gal(b1-4)[Fuc(a1-3)]GlcNAc(b1-3)Gal(b1-4)[Fuc(a1-3)]GlcNAc
Outline: as §1

[5] = target: Fuc(a1-2)Gal6S(b1-3)GlcNAc
Outline: as §1

[6] = target: Fuc(a1-2)[Gal(a1-3)]Gal(b1-4)GlcNAc(b1-3)[Fuc(a1-2)[Gal(a1-3)]Gal(b1-4)GlcNAc(b1-6)]GalNAc
Outline: as §1

[7] = target: Fuc(a1-2)[GalNAc(a1-3)]Gal(b1-4)Glc
Outline: as §1

[8] = target: Fuc(a1-2)[GalNAc(a1-3)]Gal(b1-4)GlcNAc(b1-2)Man(a1-3)[Fuc(a1-2)[GalNAc(a1-3)]Gal(b1-4)GlcNAc(b1-2)Man(a1-6)]Man(b1-4)GlcNAc(b1-4)[Fuc(a1-6)]GlcNAc
Outline: as §1

[9] = target: Fuc(a1-3)[Gal(b1-4)]GlcNAc(b1-2)Man(a1-3)[Fuc(a1-3)[Gal(b1-4)]GlcNAc(b1-2)Man(a1-6)]Man(b1-4)GlcNAc(b1-4)GlcNAc
Outline: as §1

[10] = target: Fuc(a1-3)[Gal(b1-4)]GlcNAc(b1-3)Gal(b1-4)[Fuc(a1-3)]GlcNAc(b1-3)Gal(b1-4)[Fuc(a1-3)]GlcNAc
Outline: as §1

[11] = target: Fuc(a1-3)[Gal(b1-4)]GlcNAc(b1-3)GalNAc
Outline: as §1

[12] = target: Gal(a1-3)Gal
Outline: as §1

[13] = target: Gal(b1-3)GalNAc(a1-3)[Fuc(a1-2)]Gal(b1-4)Glc
Outline: as §1

[14] = target: Gal(b1-3)GlcNAc
Outline: as §1

[15] = target: Gal(b1-3)GlcNAc(a1-3)Gal(b1-4)GlcNAc
Outline: as §1

[16] = target: Gal(b1-3)GlcNAc(b1-3)Gal(b1-4)GlcNAc(b1-2)[Gal(b1-3)GlcNAc(b1-3)Gal(b1-4)GlcNAc(b1-6)]Man(a1-6)[Gal(b1-3)GlcNAc(b1-3)Gal(b1-4)GlcNAc(b1-2)Man(a1-3)]Man(b1-4)GlcNAc(b1-4)[Fuc(a1-6)]GlcNAc
Outline: as §1

[17] = target: Gal(b1-4)GlcNAc(b1-3)Gal(b1-4)GlcNAc(b1-3)Gal(b1-4)GlcNAc(b1-2)Man(a1-3)[Gal(b1-4)GlcNAc(b1-3)Gal(b1-4)GlcNAc(b1-3)Gal(b1-4)GlcNAc(b1-2)Man(a1-6)]Man(b1-4)GlcNAc(b1-4)[Fuc(a1-6)]GlcNAc
Outline: as §1

[18] = target: Gal(b1-4)GlcNAc(b1-3)Gal(b1-4)GlcNAc(b1-3)Gal(b1-4)GlcNAc(b1-3)Gal(b1-4)GlcNAc(b1-3)Gal(b1-4)GlcNAc(b1-2)[Gal(b1-4)GlcNAc(b1-3)Gal(b1-4)GlcNAc(b1-3)Gal(b1-4)GlcNAc(b1-3)Gal(b1-4)GlcNAc(b1-3)Gal(b1-4)GlcNAc(b1-6)]Man(a1-6)[Gal(b1-4)GlcNAc(b1-3)Gal(b1-4)GlcNAc(b1-3)Gal(b1-4)GlcNAc(b1-3)Gal(b1-4)GlcNAc(b1-3)Gal(b1-4)GlcNAc(b1-2)Man(a1-3)]Man(b1-4)GlcNAc(b1-4)[Fuc(a1-6)]GlcNAc
Outline: as §1

[19] = target: Gal(b1-4)GlcNAc(b1-3)Gal(b1-4)GlcNAc(b1-3)Gal(b1-4)GlcNAc(b1-3)Gal(b1-4)GlcNAc(b1-3)Gal(b1-4)GlcNAc(b1-3)Gal(b1-4)GlcNAc(b1-2)Man(a1-3)[Gal(b1-4)GlcNAc(b1-3)Gal(b1-4)GlcNAc(b1-3)Gal(b1-4)GlcNAc(b1-3)Gal(b1-4)GlcNAc(b1-3)Gal(b1-4)GlcNAc(b1-3)Gal(b1-4)GlcNAc(b1-2)Man(a1-6)]Man(b1-4)GlcNAc(b1-4)GlcNAc
Outline: as §1

[20] = target: Gal(b1-4)GlcNAc(b1-3)Gal(b1-4)[Fuc(a1-3)]GlcNAc(b1-3)Gal(b1-4)[Fuc(a1-3)]GlcNAc
Outline: as §1

[21] = target: Gal(b1-6)Gal
Outline: as §1

[22] = target: Gal3S(b1-4)GlcNAc
Outline: as §1

[23] = target: Gal3S6S(b1-4)GlcNAc
Outline: as §1

[24] = target: Gal6S(b1-4)Glc
Outline: as §1

[25] = target: GalNAc(b1-3)GalNAc
Outline: as §1

[26] = target: GalNAc(b1-3)GlcNAc
Outline: as §1

[27] = target: GalNAc(b1-4)Gal(b1-4)Glc
Outline: as §1

[28] = target: GalNAc(b1-4)GlcNAc
Outline: as §1

[29] = target: GalNAc(b1-4)GlcNAc6S
Outline: as §1

[30] = target: GlcA3S(b1-3)Gal(b1-4)GlcNAc(b1-2)Man
Outline: as §1

[31] = target: GlcNAc(a1-4)Gal(b1-3)GlcNAc
Outline: as §1

[32] = target: GlcNAc(b1-2)[GlcNAc(b1-4)]Man(a1-3)[GlcNAc(b1-2)Man(a1-6)]Man(b1-4)GlcNAc(b1-4)GlcNAc
Outline: as §1

[33] = target: GlcNAc(b1-3)Gal(b1-3)GalNAc
Outline: as §1

[34] = target: GlcNAc(b1-3)Gal(b1-4)GlcNAc(b1-3)Gal(b1-4)GlcNAc(b1-2)Man(a1-3)[GlcNAc(b1-3)Gal(b1-4)GlcNAc(b1-3)Gal(b1-4)GlcNAc(b1-2)Man(a1-6)]Man(b1-4)GlcNAc(b1-4)[Fuc(a1-6)]GlcNAc
Outline: as §1

[35] = target: GlcNAc(b1-3)Gal(b1-4)GlcNAc(b1-6)[Gal(b1-3)]GalNAc
Outline: as §1

[36] = target: GlcNAc(b1-3)Gal(b1-4)GlcNAc(b1-6)[GlcNAc(b1-3)]Gal(b1-4)GlcNAc
Outline: as §1

[37] = target: GlcNAc(b1-4)Gal(b1-4)GlcNAc
Outline: as §1

[38] = target: GlcNAc(b1-4)GlcNAc(b1-4)GlcNAc(b1-4)GlcNAc(b1-4)GlcNAc
Outline: as §1

[39] = target: GlcNAc(b1-6)GalNAc
Outline: as §1

[40] = target: Kdn(a2-3)Gal(b1-4)GlcNAc
Outline: as §1

[41] = target: Man(a1-2)Man(a1-2)Man(a1-3)Man
Outline: as §1

[42] = target: Man(a1-2)Man(a1-3)[Man(a1-2)Man(a1-6)]Man(a1-6)[Man(a1-2)Man(a1-2)Man(a1-3)]Man(b1-4)GlcNAc(b1-4)GlcNAc
Outline: as §1

[43] = target: Man(a1-2)Man(a1-6)[Man(a1-3)]Man(a1-6)[Man(a1-2)Man(a1-2)Man(a1-3)]Man(b1-4)GlcNAc(b1-4)GlcNAc
Outline: as §1

[44] = target: Neu5Ac(a2-3)Gal(b1-3)GalNAc(b1-3)Gal(a1-4)Gal(b1-4)Glc
Outline: as §1

[45] = target: Neu5Ac(a2-3)Gal(b1-3)GlcNAc(b1-6)GalNAc
Outline: as §1

[46] = target: Neu5Ac(a2-3)Gal(b1-3)GlcNAc6S
Outline: as §1

[47] = target: Neu5Ac(a2-3)Gal(b1-4)GlcNAc(b1-3)Gal
Outline: as §1

[48] = target: Neu5Ac(a2-3)Gal(b1-4)[Fuc(a1-3)]GlcNAc(b1-2)Man
Outline: as §1

[49] = target: Neu5Ac(a2-3)Gal(b1-4)[Fuc(a1-3)]GlcNAc(b1-6)[Neu5Ac(a2-3)Gal(b1-3)]GalNAc
Outline: as §1

[50] = target: Neu5Ac(a2-3)GalNAc
Outline: as §1

[51] = target: Neu5Ac(a2-6)Gal
Outline: as §1

[52] = target: Neu5Ac(a2-6)Gal(b1-4)GlcNAc(b1-2)[Neu5Ac(a2-6)Gal(b1-4)GlcNAc(b1-6)]Man(a1-6)[Neu5Ac(a2-6)Gal(b1-4)GlcNAc(b1-2)Man(a1-3)][GlcNAc(b1-4)]Man(b1-4)GlcNAc(b1-4)GlcNAc
Outline: as §1

[53] = target: Neu5Ac(a2-6)Gal(b1-4)GlcNAc(b1-3)Gal(b1-4)GlcNAc(b1-2)Man(a1-3)[Neu5Ac(a2-6)Gal(b1-4)GlcNAc(b1-3)Gal(b1-4)GlcNAc(b1-2)Man(a1-6)]GalNAc
Outline: as §1

[54] = target: Neu5Ac(a2-8)Neu5Ac(a2-3)Gal(b1-3)GalNAc(b1-4)[Neu5Ac(a2-3)]Gal(b1-4)Glc
Outline: as §1

[55] = target: Neu5Ac(a2-8)Neu5Ac(a2-3)Gal(b1-3)GalNAc(b1-4)[Neu5Ac(a2-8)Neu5Ac(a2-3)]Gal(b1-4)Glc
Outline: as §1

[56] = target: Neu5Gc(a2-6)Gal(b1-4)GlcNAc
Outline: as §1

[57] = target: Neu5Gc(a2-8)Neu5Gc(a2-3)Gal(b1-4)GlcNAc
Outline: as §1

[58] = target: Neu5Gc(a2-8)Neu5Gc(a2-3)Gal(b1-4)GlcNAc(b1-3)Gal(b1-4)GlcNAc
Outline: as §1

[59] = target: Neu5Gc(a2-8)Neu5Gc(a2-6)Gal(b1-4)GlcNAc
Outline: as §1

B1: CBP21 (Serratia marcescens), O83009 (protein)
chain: MNKTSRTLLSLGLLSAAMFGVSQQANAHGYVESPASRAYQCKLQLNTQCGSVQYEPQSVEGLKGFPQAGPADGHIASADKSTFFELDQQTPTRWNKLNLKTGPNSFTWKLTARHSTTSWRYFITKPNWDASQPLTRASFDLTPFCQFNDGGAIPAAQVTHQCNIPADRSGSHVILAVWDIADTANAFYQAIDVNLSK
- glycan array binding signal (z-score) [1]: 4.3
- glycan array binding signal (z-score) [2]: -1.02
- glycan array binding signal (z-score) [3]: 3.02
- glycan array binding signal (z-score) [4]: 2.95
- glycan array binding signal (z-score) [5]: -0.19
- glycan array binding signal (z-score) [6]: 2.99
- glycan array binding signal (z-score) [7]: -0.513
- glycan array binding signal (z-score) [8]: -0.038
- glycan array binding signal (z-score) [9]: -0.009
- glycan array binding signal (z-score) [10]: -1.15
- glycan array binding signal (z-score) [11]: 0.402
- glycan array binding signal (z-score) [12]: -0.172
- glycan array binding signal (z-score) [13]: -0.45
- glycan array binding signal (z-score) [14]: -0.226
- glycan array binding signal (z-score) [15]: 0.425
- glycan array binding signal (z-score) [16]: 3.27
- glycan array binding signal (z-score) [17]: 2.68
- glycan array binding signal (z-score) [18]: 2.67
- glycan array binding signal (z-score) [19]: 1.21
- glycan array binding signal (z-score) [20]: -0.565
- glycan array binding signal (z-score) [21]: -0.589
- glycan array binding signal (z-score) [22]: 1.21
- glycan array binding signal (z-score) [23]: 0.23
- glycan array binding signal (z-score) [24]: -0.3
- glycan array binding signal (z-score) [25]: -0.453
- glycan array binding signal (z-score) [26]: -0.162
- glycan array binding signal (z-score) [27]: 1.03
- glycan array binding signal (z-score) [28]: 0.482
- glycan array binding signal (z-score) [29]: 0.16
- glycan array binding signal (z-score) [30]: -1.64
- glycan array binding signal (z-score) [31]: 0.503
- glycan array binding signal (z-score) [32]: -0.435
- glycan array binding signal (z-score) [33]: 0.04
- glycan array binding signal (z-score) [34]: 3.08
- glycan array binding signal (z-score) [35]: -0.256
- glycan array binding signal (z-score) [36]: -1.31
- glycan array binding signal (z-score) [37]: 0.145
- glycan array binding signal (z-score) [38]: 0.729
- glycan array binding signal (z-score) [39]: -0.697
- glycan array binding signal (z-score) [40]: -0.42
- glycan array binding signal (z-score) [41]: -0.437
- glycan array binding signal (z-score) [42]: 2.53
- glycan array binding signal (z-score) [43]: 0.074
- glycan array binding signal (z-score) [44]: 1.24
- glycan array binding signal (z-score) [45]: 0.458
- glycan array binding signal (z-score) [46]: -0.561
- glycan array binding signal (z-score) [47]: -0.019
- glycan array binding signal (z-score) [48]: -1.42
- glycan array binding signal (z-score) [49]: -0.314
- glycan array binding signal (z-score) [50]: -0.582
- glycan array binding signal (z-score) [51]: 0.109
- glycan array binding signal (z-score) [52]: 0.063
- glycan array binding signal (z-score) [53]: 2.96
- glycan array binding signal (z-score) [54]: 4
- glycan array binding signal (z-score) [55]: 0.155
- glycan array binding signal (z-score) [56]: 0.755
- glycan array binding signal (z-score) [57]: -0.788
- glycan array binding signal (z-score) [58]: 0.62
- glycan array binding signal (z-score) [59]: 0.37

Reference: the supplement of paper PMC8728848
